Sampled rows, rich in hits. Any-hit rate of the full collection: about 2.3%.
Rpn11 inh: Rpn11 (human) deubiquitinase inhibition; O00487; human 26S proteasome, Ub4-pepOG fluorescence polarization; 20S core pre-blocked with epoxomicin; inhibition, % at 20 µM; 360,000 tested, 0.59% active; AID 588493;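 active means inhibition at 20 µM, scaled to each plate's controls, above about 33%, limit read from the data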
TPT1 inhibitor: blocks Candida albicans tRNA 2'-phosphotransferase; recombinant caTPT1, FP RNA substrate dephosphorylation; 300,000 tested, 0.81% active; inhibition, % at 5 µM;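 active means inhibition above the mean of all tested compounds plus 3 SD, set per screening campaign, cut at about 24% in these data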;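 further: plate controls were DMSO alone for no effect and ferristatin control at 100 nM for full effect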
Calb FLC: affects C. albicans growth with fluconazole | C. albicans CaCi-2 (fluconazole-resistant clinical isolate) + fluconazole, Alamar Blue growth, 48 h | growth inhibition, % (test concentration not listed) | 300,000 tested, 0.57% active | AID 1979;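 active means growth inhibition above about 58% in most replicates, limit read from the data, passing the limit was not always enough; inconclusive means exactly half the replicates above a set limit; inactive means most replicates below a set limit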;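 further: all wells also contain fluconazole at 8 µg/ml as a sub-toxic cotreatment; 0% = median of DMSO wells and 100% = median of geldanamycin control wells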
IDE cell activ: activators of human insulin-degrading enzyme in cells | 340,000 tested, 0.073% active | HEK cells, FAbeta-B cleavage, fluorescence polarization; 0% vehicle, 100% cell-free pure enzyme wells | activation, % at 5.96 µM;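 active means activation above the mean of all tested compounds plus 3 SD, set per screening campaign, cut at about 17% in these data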
IDE cell inh: inhibitors of human insulin-degrading enzyme in cells | P14735 | HEK cells, FAbetaB cleavage, fluorescence polarization | inhibition, % at 5.59 µM | 320,000 tested, 0.41% active | AID 434962;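 active means percent inhibition above the average of all tested compounds plus 3 SD, set per screening campaign, cut at about 16% in these data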;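 further: IDE supplied by intact live HEK cells; FP after avidin binding of uncleaved biotin substrate so inhibition keeps polarization high; 0% = DMSO wells and 100% = 60 µM reference IDE inhibitor Ii1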
Rin1 Abl inh: blocks binding of human Rin1 to Abl; P00519+Q13671; TR-FRET Rin1/Abl binding, biochemical; inhibition, % at 7.35 µM; 360,000 tested, 0.4% active; AID 588664; in the data active means inhibition above about 5%, passing the limit was not always enough
Rin1 Abl conf: confirmation of inhibitors of human Rin1-Abl interaction; TR-FRET Rin1-Abl binding, purified proteins; AID 602124; shares compounds with Rin1 Abl inh; 1,300 tested, 49% active; inhibition, % at 7.35 µM
GFP quench: GFP fluorescence interference artifact; shares compounds with Rin1 Abl inh; 1,300 tested, 8.5% active; inhibitors/quenchers counterscreen; AID 602125; inhibition, % at 6.75 µM;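 further: ABL1-eGFP fusion protein alone without its partner RIN1-SBP; 0% = protein with vehicle and 100% = wells lacking protein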
GFP quench dose: quenches GFP in dose response, Rin1-Abl counter-screen | IC50, µM | shares compounds with Rin1 Abl inh | 230 tested, under 10 active | GFP fluorescence interference/quenching counterscreen; call rule not given here;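 further: ABL1-eGFP fusion protein alone without its RIN1 binding partner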
* marks the source's active call; other numbers are inactive results; ? = inconclusive; · = not tested or not shown. Unless noted, no stated cut-off is given here; in the data, active means inhibition above about 6.5%; inactive means the rest.

SMILES	Rpn11 inh	TPT1 inhibitor	Calb FLC	IDE cell activ	IDE cell inh	Rin1 Abl inh	Rin1 Abl conf	GFP quench	others
O=C1N(Cc2cccnc2)C[C@@H]2C[C@@H](c3ccc4nsnc4c3)N3CCC[C@@]123	5	6	18	-3	5	16*	16*	0
COc1cccc(/C=C2\SC(=S)N(CCCC(=O)N(CCO)c3ccccc3)C2=O)c1	4	8	0	6	0	-3	·	·
Cc1cc(Cl)ccc1C(O)c1ncc(-c2cccc(C(F)(F)F)c2)[nH]1 (stereo not drawn)	2	·	·	·	·	2	·	·
COc1ccc(-n2ncc3c(N4CCCCC4)ncnc32)cc1	3	-2	7	4	-1	6.1*	-4	1
O=C(CCCC(=O)NN=Cc1ccc(Cl)cc1Cl)NN=Cc1ccc(Cl)cc1Cl	1	·	·	5	·	-2	·	·
Cc1ccc(OCC(=O)NNC(=S)NC(=O)c2cccs2)c(C)c1	10	·	-27	0	·	-3	·	·
COc1ccccc1CNC(=O)CN1C(=O)N(C)C2(CCCCC2)C1=O	1	·	·	0	2	-1	·	·
COc1ccc(C(=O)COC(=O)c2cc(=O)c3ccccc3o2)c(OC)c1	1	·	·	·	·	1	·	·
COc1ccccc1CNc1nc(NCc2ccc(NC(C)=O)cc2)c2sccc2n1	-2	·	·	·	·	10*	7.8*	2
CC(=O)Nc1ccc2c(c1)Cc1c(F)cccc1-2	-3	·	·	-3	·	1	·	·
CC(Oc1ccc(Cl)cc1Cl)C(=O)NNC(=O)c1cccnc1 (stereo not drawn)	-1	0	·	4	1	8.9*	-2	-1
COc1cc(OC)cc(C(=O)NC(=S)Nc2cccnc2)c1	-4	2	6	0	-1	1	·	·
Cc1ccc(C(=O)N2CCCC(CCC(=O)N3CCN(c4ccccn4)CC3)C2)cc1C (stereo not drawn)	-1	-2	23	-3	11	9.4*	4	-2
CC1=C(C(=O)OC(C)C)C2(O)C(=O)c3ccccc3C2(O)N1 (stereo not drawn)	3	-3	0	4	4	13*	-2	-1
CCOc1ccc2c(c1)OC(c1ccc(OC)cc1)(C(F)(F)F)NC2=O (stereo not drawn)	-1	2	0	3	-2	7.1*	-1	0
O=c1cc(-c2ccccc2)oc2cc(O)ccc12	-2	·	·	-7	·	64*	0	0
COc1cc(C2C=C(Nc3ccccc3)C(=O)N2c2ccccc2)ccc1O (stereo not drawn)	-1	6	-21	4	11	7.1*	-3	-1
N#Cc1ccccc1COC(=O)CCCC1=NS(=O)(=O)c2ccccc2N1	-8	0	-5	-1	5	0	·	·
Cc1cccc(N2CCN(C(=O)NCc3ccc(F)cc3)CC2)c1C	-1	-1	3	0	3	-2	·	·
CCc1ccc(NC(=O)NNC(=O)c2cc3ccccc3cc2O)cc1	7	-3	?	1	-1	0	·	·
OC1CCCN(Cc2nc(Cc3ccccc3Cl)no2)C1 (stereo not drawn)	-7	-4	46	6	4	8.8*	-2	-3
O=C(CN1C(=O)CCSc2ccc(S(=O)(=O)N3CCOCC3)cc21)Nc1cccc(F)c1	-1	2	-11	5	1	16*	15*	2
CCc1nc(SCC(=O)NCCc2ccc(OC)c(OC)c2)c2c(=O)n(C)c(=O)n(C)c2n1	-2	-1	5	4	-3	10*	16*	1
O=C(N/N=C/c1cn(Cc2cccc(F)c2)c2ccccc12)c1cc(O)cc(O)c1	34	·	2	7	·	14*	8.7*	10*
O=C(O)c1cccc2cccc(-c3c4ccc(=O)c(O)c-4oc4c(O)c(O)ccc34)c12	-28	·	·	1	·	41*	45*	28*
SMILES	Rpn11 inh	TPT1 inhibitor	Calb FLC	IDE cell activ	IDE cell inh	Rin1 Abl inh	Rin1 Abl conf	GFP quench	others
CCOC(CCn1c(SCC(=O)Nc2cc(C)on2)nc2ccccc2c1=O)OCC	-11	3	17	1	2	9.4*	-2	1
CSc1ccc(CCNS(=O)(=O)c2csc(C(N)=O)c2)cc1	-2	-1	-6	7	-3	0	·	·
CCOc1cc(/C=C(\C#N)C(=O)Nc2ccccn2)ccc1O	19	10	-2	-2	-3	-2	·	·
CCC(C)N1C(=O)CCC1C(=O)N1CCN(c2ccccc2F)CC1 (stereo not drawn)	0	0	-4	-2	-1	5.3*	-1	0
CNc1nc(NCC2CCCCC2)c2sccc2n1	-8	·	·	·	·	-2	·	·
CCN(CC)CCNc1ncnc2c1sc1nc(N3CCOCC3)c3c(c12)CCCC3	-5	-2	-1	4	2	11*	3	-1
C[C@H](CO)N1C[C@H](C)[C@@H](CN(C)S(=O)(=O)c2cccs2)Oc2c(NC(=O)C3CC3)cccc2C1=O	-2	·	·	4	5	4	·	·
Cc1c(OCC(=O)N[C@@H](Cc2c[nH]c3ccccc23)C(=O)O)ccc2c1oc(=O)c1ccccc12	-4	-2	1	8	7	-1	·	·
CCCc1c(C(=O)Nc2cc(C)on2)cnn1-c1ccccc1	0	-3	1	6	7	8.7*	-1	-1
COc1ccccc1NC(=O)Cc1noc(CSc2n[nH]c(N)n2)n1	-4	1	-17	4	-1	2	·	·
Cc1cccc(N(Cc2ccccc2)C(=O)Cc2ccc(S(=O)(=O)N3CCOCC3)s2)c1	-3	4	0	1	-1	14*	26*	1	GFP quench dose=>68
NC(CO)C(=O)NNCc1ccc(O)c(O)c1O (stereo not drawn)	-10	-4	·	-6	7	37*	29*	6
Cc1ncc(C[n+]2csc(C)c2C)c(N)n1	-11	-5	-2	5	1	9.7*	-1	-3
C[C@@H]1CN([C@@H](C)CO)C(=O)CCCn2nncc2CO[C@@H]1CN(C)S(=O)(=O)c1cccc(F)c1	-6	·	·	·	·	14*	-1	0
O=C(NNC(=O)c1cc(O)c(O)c(O)c1)NC1CCCCC1	-4	-1	-2	-4	-4	22*	22*	14*

Screens deposited in PubChem by several laboratories.
